Data as given in PubChem BioAssay AID2314 (National Center for Advancing Translational Sciences (NCATS), 2010).
Screen size: about 300,000 compounds; about 37,000 (12%) were called active. Many of the other results were omitted from the sample, so actives are more common in it than they were. Values without a mark were called inactive. Rule as the data show it: active = max response mostly above about 13% (no sharp cut-off); inactive = mostly below about 14%.

test: Cycloheximide Counterscreen for Small Molecule Inhibitors of Shiga Toxin; conditions: cell reporter, cycloheximide protein synthesis inhibition counterscreen; stronger effect = higher value; also: read at 38.3 µM for the half of the compounds with a filed dose; 0% is about no effect

Question: With `O=C(NC1CCCC1)C(c1c(F)cccc1Cl)N(C(=O)c1csnn1)C1CC1` (stereo unspecified) as the molecule, how does the max response read?
Answer: The max response was -1.83%.

Question: For `NS(=O)(=O)c1ccc(CCNC(=O)c2nc(CS(=O)(=O)c3ccc(Cl)cc3)no2)cc1`, which max response is on record?
Answer: Its max response is -2.33%.

Question: With `O=c1c(Cl)c(NCc2ccc(F)cc2Cl)cnn1C12CC3CC(CC(C3)C1)C2` as the molecule, how does the max response read?
Answer: The max response was -2.73%.

Question: With `O=C(CCN1CCCO1)N1CCCC(N2CCN(c3cccc(C(F)(F)F)c3)CC2)C1` (stereo unspecified) as the molecule, how does the max response read?
Answer: The max response was 7.08%.

Question: With `O=C(OCC(=O)N1CCN(C(=O)c2ccco2)CC1)c1cccc(O)c1` as the molecule, how does the max response read?
Answer: Its max response is 5.85% (active).

Question: Which max response does the source give for `COc1ccc2nc(NC(=O)NC3CCCCC3)sc2c1` here?
Answer: Its max response is 47.7% (active).

Question: With `Clc1ccc(-c2ncc3ccccn23)c(Cl)c1` as the molecule, how does the max response read?
Answer: The max response was -0.544%.

Question: With `CCn1c(/C=C/Nc2ccccc2)[n+](CC)c2ccc(C(=O)OCC(F)(F)F)cc21` as the molecule, how does the max response read?
Answer: Its max response is -3.17%.

Question: For `O=C(c1cc(-c2ccc(Cl)cc2)on1)N1CCN(c2ccccc2)CC1`, which max response is on record?
Answer: The max response was 30.2% (active).

Question: For `O=C(Nc1ccccc1)OCc1cn(-c2ccc(Cl)cc2)nn1`, which max response is on record?
Answer: Its max response is -3.74%.

Question: Which max response does the source give for `COc1ccc(N2C(=O)/C(=C\c3ccco3)N=C2SCC(N)=O)cc1Cl` here?
Answer: The max response was 1.81%.

Question: With `COc1ccc(OC)c(S(=O)(=O)n2c([N+](=O)[O-])cnc2C)c1` as the molecule, how does the max response read?
Answer: The max response was 1.29%.

Question: With `Oc1ccc(-c2onc3ccc(Cl)cc23)cc1` as the molecule, how does the max response read?
Answer: Its max response is 15.4%.

Question: For `CCN(CC)S(=O)(=O)c1ccc(N2CCN(C)CC2)c(NC(=O)Nc2ccccc2F)c1`, which max response is on record?
Answer: Its max response is -3.4%.

Question: For `Nc1ccc(N=Nc2ccccc2Cl)c(N)n1`, which max response is on record?
Answer: Its max response is 25.9% (active).

Question: For `O=C(NCc1ccco1)c1sc2cccc(F)c2c1Cl`, which max response is on record?
Answer: The max response was 24.8% (active).

Question: For `Cc1ccc(NC2CCCN(C(=O)CCC3(C)CC3)C2)cc1C` (stereo unspecified), which max response is on record?
Answer: The max response was 10.8%.

Question: Which max response does the source give for `COc1ccccc1N1CCN(C(=O)CSc2ncnc3c2cnn3-c2ccc(C)c(C)c2)CC1` here?
Answer: Its max response is 44.7% (active).

Question: For `O=C1C(=O)N(CCCO)C(c2ccccc2)/C1=C(\O)c1ccc(Br)cc1` (stereo unspecified), which max response is on record?
Answer: Its max response is 0.724%.

Question: Which max response does the source give for `COC(=O)c1ccc(CN2C(=O)NC(c3ccccc3)(c3ccccc3)C2=O)o1` here?
Answer: Its max response is -8.22%.

Question: For `COC(=O)c1cc(NS(=O)(=O)c2ccc3c(c2)c(=O)n(C)c(=O)n3C)cc(C(=O)OC)c1`, which max response is on record?
Answer: The max response was -10.6%.

Question: With `COc1cc(NS(=O)(=O)c2ccccc2)ccc1-n1nc(C)cc1C` as the molecule, how does the max response read?
Answer: The max response was -2.43%.

Question: Which max response does the source give for `COc1ccc2c(c1)C(c1cccs1)=NNC(c1cccnc1)=N2` here?
Answer: The max response was 18.1%.

Question: Which max response does the source give for `CN1CCC(=O)N([C@H](CO)Cc2ccccc2)CC1` here?
Answer: The max response was 1.38%.

Question: For `CCOc1ccc(S(=O)(=O)NCc2ccc3c(c2)OCO3)cc1C`, which max response is on record?
Answer: The max response was -1.1%.

Question: For `CCOc1ccc(CC(=O)Nc2ccc(S(=O)(=O)Nc3cc(C)on3)cc2)cc1OCC`, which max response is on record?
Answer: Its max response is -4.07%.
